Experimental findings from PubChem BioAssay (NCATS) are described below.

Inconclusive results are not listed. The source made the active and inactive calls. Calls come from the whole dose curve; as a rule, active = well fitted inhibition curve with a large enough effect; inconclusive = small, poorly fitted or top-dose-only effect; inactive = no such curve, though single readings can be large or run the other way.
% is set by controls: 0 for no effect and ±100 for the full control effect; potency is the fitted concentration of half-maximal effect.

The first assay relates to Zika virus NS2B-NS3 protease (unlinked complex). In words: Primary screen GU Rhodamine qHTS for Zika virus inhibitors: Unlinked NS2B-NS3 protease assay (AID 1347159). Note: nearly all actives have a fitted effect of over 60% in size. The note with it: Recombinant ZIKV NS2B-NS3 protease, Rhodamine110 substrate fluorescence; series mostly up to 107 µM; activity change, negative = inhibition: at the top concentration. In outline:
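Compounds, tested up to 114 microM, were incubated for 15 minutes with 25 nM unlinked NS2B-NS3 protease at pH 8.0. Cleavage of 1.5 microM Rhodamine110 substrate was then followed by fluorescence for 15 minutes.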
(Quantitative high-throughput screening tests each substance at several concentrations.)
Regarding `COc1cc(/C=C/c2cc(O)cc(O[C@@H]3O[C@H](CO)[C@@H](O)[C@H](O)[C@H]3O)c2)ccc1O`, the “activity change, negative = inhibition” value is 13.2% [at 57.1 µM] (inactive).

For the compound `OC[C@H]1O[C@@H](n2cnc3c2NC=NC[C@H]3O)C[C@@H]1O`, the “activity change, negative = inhibition” value is 13.5% (inactive).

Consider `CCOC(=O)Nc1nc2ccccc2[nH]1`, for which the “activity change, negative = inhibition” value was 29.6% (inactive).

For `CN(C)C/C=C/C(=O)Nc1ccc(C(=O)Nc2cccc(Nc3ncc(Cl)c(-c4c[nH]c5ccccc45)n3)c2)cc1`, the “activity change, negative = inhibition” value is 46% (inactive).

Consider `Clc1ccc(CN[C@H]2CCN(c3ncc(Br)cn3)C2)c(Cl)c1`, for which the “activity change, negative = inhibition” value was 24.2% (inactive).

For `CC1(C)C(=O)N2c3ccccc3[C@]3(CC(n4cnc5ccccc5c4=O)C(=O)O3)[C@H]2N1O` (stereo not given in full), the “activity change, negative = inhibition” value is 12.5% [at 57.1 µM] (inactive).

On to `CC1=C(C)C(=O)OC(C(C)C2C(O)CC3C4C5OC5C5(O)CC(OC6OC(CO)C(O)C(O)C6O)CC(O)C5(C)C4CCC32C)C1` (stereo not given), for which the “activity change, negative = inhibition” value is 19.8% [at 32.5 µM] (inactive).

Take `Cc1cc(O)cc(Oc2cc(C)c(C(=O)O)c(O)c2)c1`: the Potency was 14.1 µM (active).

Regarding `CCc1nc(C(N)=O)c(Nc2ccc(N3CCC(N4CCN(C)CC4)CC3)c(OC)c2)nc1NC1CCOCC1`, the “activity change, negative = inhibition” value is -1.05% (inactive).

`CCC(=O)NS(=O)(=O)c1ccc(-c2c(-c3ccccc3)noc2C)cc1`: the “activity change, negative = inhibition” value was -18.2% (inactive).

As to `Cc1cn2c(N)c(Cl)cc(C(=O)NCC3CCN(CC(C)C)CC3)c2n1`, the “activity change, negative = inhibition” value is -22.9% (inactive).

On to `C#Cc1cnc2[nH]c(=O)n(C(CC)CC)c2n1`, for which the “activity change, negative = inhibition” value is 15% (inactive).

The subject of another assay is Zika virus NS2B-NS3 protease (linked construct). Briefly: Primary screen NINDS Rhodamine qHTS for Zika virus inhibitors (AID 1347160). Note: nearly all actives have a fitted effect of over 55% in size. Particulars: purified NS2B-NS3 protease, Rhodamine110 substrate fluorescence; series mostly up to 57.1 µM; activity change, negative = inhibition: at the top concentration. The method, boiled down: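 Percent inhibition, normalized to uninhibited and enzyme-free controls, is fitted to a 4-parameter Hill equation. Fluorescence change comes from a 15-min cleavage of 1.5 microM bis-peptide Rhodamine110 substrate by 25 nM linked NS2B-NS3 at room temperature.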
With `CC(=O)O[C@@H]1[C@H]2[C@@H](OC(=O)c3ccccc3)[C@@H](C)C[C@]2(O)[C@H](OC(C)=O)[C@@]2(C)[C@@H]3CC(C)(C)C(=O)[C@]3(OC(C)=O)C[C@@]12C`, the “activity change, negative = inhibition” value was -5.8% [at 15.1 µM] (inactive).

For the compound `CC1(C)CC(=O)N(CCCCN2CCN(c3ncccn3)CC2)C(=O)C1`, the “activity change, negative = inhibition” value is 16.4% (inactive).

With `COc1cc(/C=C/c2cc(O)cc(O[C@@H]3O[C@H](CO)[C@@H](O)[C@H](O)[C@H]3O)c2)ccc1O`, the “activity change, negative = inhibition” value is 23.9% [at 33.1 µM] (inactive).

For the compound `CC(C)CC(=O)OC[C@H]1O[C@@](COC(=O)CC(C)C)(O[C@H]2O[C@H](CO)[C@@H](O)[C@H](O)[C@H]2OC(=O)CC(C)C)[C@@H](OC(=O)CC(C)C)[C@@H]1O`, the “outcome” value is “inactive [at 15.1 µM]”.

On to `CC1CCC2C(C(=O)O)=CC3CC(C)(C)CC132` (stereo not given), for which the Potency was 25.1 µM (active).

Turning to `CC(=O)O[C@H]1C[C@@H]2[C@]3(CC[C@]4(C)[C@@H](C5(C)CCC(C(C)(C)O)O5)[C@@H](O)C[C@@]24C)C[C@@]32CC[C@H](O[C@@H]3OC[C@@H](O)[C@H](O)[C@H]3O)C(C)(C)[C@H]12` (stereo not given in full), the “activity change, negative = inhibition” value is -12.1% [at 15.1 µM] (inactive).

For `OC[C@H]1O[C@@H](n2cnc3c2NC=NC[C@H]3O)C[C@@H]1O`, the result was inactive.

Turning to `NCCCC[C@H](NC(=O)[C@@H]1Cc2ccccc2CN1C(=O)CCC(=O)c1ccccc1)C(=O)NCC(c1ccccc1)c1ccccc1`, the “activity change, negative = inhibition” value was 109% (inactive).

For the compound `CC1CCC2(C(=O)OC3OC(CO)C(O)C(O)C3O)CCC3(C(=O)O)C(=CCC4C5(C)CCC(OC6OC(C)C(O)C(O)C6O)C(C)(C)C5CCC43C)C2C1C` (stereo not given), the “activity change, negative = inhibition” value is -1.51% [at 15.1 µM] (inactive).

On to `NCCOCCOCCNC(=O)Cc1ccc(Nc2nc(NCc3ccc(F)cc3)nc(NCC3CCCCC3)n2)cc1`, for which the “activity change, negative = inhibition” value was 673% (inactive).

In the case of `C=C1CCC2C(C)(C)C(O)CCC2(C)C1CCC(C)CCOC(=O)CCC(=O)O` (stereo not given), the “outcome” value was “inactive [at 33.1 µM]”.

In the case of `CCOC(=O)Nc1nc2ccccc2[nH]1`, the “activity change, negative = inhibition” value was 39.3% (inactive).

Consider `CC(=O)OC[C@]1(O)[C@H]2[C@H](OC(=O)CC(C)C)OC=C(CO[C@@H]3O[C@H](CO)[C@@H](O)[C@H](O)[C@H]3O)[C@H]2C[C@@H]1O`, for which the “activity change, negative = inhibition” value was -18.6% [at 33.1 µM] (inactive).

Turning to `CN(C)C/C=C/C(=O)Nc1ccc(C(=O)Nc2cccc(Nc3ncc(Cl)c(-c4c[nH]c5ccccc45)n3)c2)cc1`, the compound was classed as inactive.

Regarding `CCOC(=O)N1CCC(NCCNC(=O)c2ccccc2C)CC1`, the “activity change, negative = inhibition” value is 20.7% (inactive).

On to `O=c1c2ccccc2nc2n1CCC2O` (stereo not given), for which the “activity change, negative = inhibition” value is 7.72% [at 112 µM] (inactive).

`C[C@]12C=CC(=O)C=C1CC[C@@H]1[C@@H]2[C@@H](O)C[C@@]2(C)[C@H]1CC[C@]2(O)C(=O)COC(=O)CCC(=O)O`: the “activity change, negative = inhibition” value was 16.3% (inactive).

As for `C=C[C@H]1[C@H](O[C@@H]2O[C@H](CO)[C@@H](O)[C@H](O)[C@H]2O)OC=C(C(=O)OC)[C@H]1C[C@@H]1N[C@H](C(=O)O)Cc2c1[nH]c1ccccc21`, the “activity change, negative = inhibition” value is -10.8% [at 33.1 µM] (inactive).

In the case of `Clc1ccc(CN[C@H]2CCN(c3ncc(Br)cn3)C2)c(Cl)c1`, the “activity change, negative = inhibition” value was 39% (inactive).

Regarding `C#C[C@]1(O)CC[C@H]2[C@@H]3CCC4=C/C(=N/O)CC[C@@H]4[C@H]3CC[C@@]21CC`, the “outcome” value is “inactive; activator”.

For `CC1(C)C(=O)N2c3ccccc3[C@]3(CC(n4cnc5ccccc5c4=O)C(=O)O3)[C@H]2N1O` (stereo not given in full), the “activity change, negative = inhibition” value is 23.6% [at 33.1 µM] (inactive).

`C=C1CCC2C(OC(=O)C2(O)COC(C)=O)C2C(=C)C(O)CC12` (stereo not given): the “activity change, negative = inhibition” value was -5.88% [at 33.1 µM] (inactive).

Take `CC1(C)CCC(C)(C)c2cc([C@@H](O)C(=O)Nc3ccc(C(=O)O)cc3F)ccc21`: the Potency was 14.1 µM (active).

With `COc1cc(COC2OC(CO)C(O)C(O)C2O)cc(OC)c1O` (stereo not given), the “activity change, negative = inhibition” value was -15.6% [at 33.1 µM] (inactive).

As to `CCC(C)/C=C(C)/C=C/C1=CC2=C(Cl)C(=O)C(C)(OC(C)=O)C(=O)C2=CN1C1CCCCN(C(CCC(N)=O)C(=O)O)C1=O` (stereo not given), the “activity change, negative = inhibition” value was -18.7% [at 15.1 µM] (inactive).

Regarding `CCC[C@@H]1C[C@@H](C(=O)N[C@@H]([C@H]2O[C@H](SC)[C@H](O)[C@@H](O)[C@@H]2O)[C@@H](C)O)N(C)C1`, the “activity change, negative = inhibition” value is 11.7% (inactive).

Turning to `COc1cc(/C=C/C(=O)O[C@H]2[C@H](O)[C@@H](CO)O[C@@]2(CO)O[C@H]2O[C@H](COC(=O)c3ccc(O)cc3)[C@@H](O)[C@H](O)[C@H]2O)cc(OC)c1OC`, the “activity change, negative = inhibition” value was 14.2% [at 15.1 µM] (inactive).

Turning to `CCCC(N[C@@H](C)C(=O)N1[C@H](C(=O)O)C[C@@H]2CCCC[C@@H]21)C(=O)OCC` (stereo not given in full), the “activity change, negative = inhibition” value is -7.07% (inactive).

For the compound `CC1=C(C)C(=O)OC(C(C)C2C(O)CC3C4C5OC5C5(O)CC(OC6OC(CO)C(O)C(O)C6O)CC(O)C5(C)C4CCC32C)C1` (stereo not given), the “activity change, negative = inhibition” value was 36.3% [at 15.1 µM] (inactive).

Take `C[C@@H]1O[C@@H](O[C@H]2[C@H](OC(=O)[C@]34CCC(C)(C)C[C@H]3C3=CCC5[C@@]6(C)C[C@H](O)[C@H](O[C@@H]7O[C@H](CO)[C@@H](O[C@@H]8O[C@H](CO)[C@@H](O)[C@H](O)[C@H]8O)[C@H](O)[C@H]7O)[C@@](C)(CO)C6[C@H](O)C[C@@]5(C)[C@]3(C)C[C@H]4O)OC[C@H](O)[C@@H]2O)[C@H](O)[C@H](O)[C@H]1O[C@@H]1OC[C@@H](O)[C@H](O[C@@H]2OC[C@](O)(CO)[C@H]2O)[C@H]1O` (stereo not given in full): the activity change, negative = inhibition is -19.4% [at 10.7 µM] (inactive).

Turning to `Cc1cc(O)cc(Oc2cc(C)c(C(=O)O)c(O)c2)c1`, the Potency is 17.8 µM (active).

With `CCc1nc(C(N)=O)c(Nc2ccc(N3CCC(N4CCN(C)CC4)CC3)c(OC)c2)nc1NC1CCOCC1`, the “outcome” value is “inactive [at 33.1 µM]”.

With `COC(=O)C1C(CC(C)=O)C=CC(O)C12Oc1cc(C)cc(O)c1C2=O` (stereo not given), the “outcome” value is “inactive [at 33.1 µM]”.

As for `CC1(C)CC[C@]2(C(=O)O)CC[C@]3(C)C(=CCC4[C@@]5(C)C[C@@H](O)[C@H](O)C(C)(C)C5CC[C@]43C)[C@@H]2[C@@H]1O` (stereo not given in full), the “outcome” value was “inactive [at 33.1 µM]”.

On to `CCC(=O)NS(=O)(=O)c1ccc(-c2c(-c3ccccc3)noc2C)cc1`, for which the “activity change, negative = inhibition” value was 19.9% (inactive).

On to `Cc1cn2c(N)c(Cl)cc(C(=O)NCC3CCN(CC(C)C)CC3)c2n1`, for which the “activity change, negative = inhibition” value is -0.447% (inactive).

With `CC(=O)Oc1cc2c(s1)CCN([C@H](C(=O)C1CC1)c1ccccc1F)C2`, the “activity change, negative = inhibition” value is 15.8% (inactive).

As to `C#Cc1cnc2[nH]c(=O)n(C(CC)CC)c2n1`, the “activity change, negative = inhibition” value was 26.8% (inactive).
